According to PubChem BioAssay (EPA / NIEHS):
“And” between values parts separate entries of the source, which are not always exact repeats. Identical values can stand only once. Inconclusive results are not listed. Some compounds were tested as several samples or in several runs, with calls that do not always agree. The source made the active and inactive calls. Rule for the calls: active = hit-call score of the fitted dose curve at least 0.9, where 1 is the maximum; inconclusive = response in the unintended direction; inactive = score below 0.9.

Read-out: xenobiotic metabolism (CYP1A1), CYP1A1 (gene 1543)
Assay: CLD_CYP1A1_6hr: CellzDirect (CLD) Gene Expression Assay for xenobiotic metabolism (CYP1A1) at 6 hours (AID 2283661);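 for AC50: potency for transcript induction above DMSO vehicle baseline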
Experimental: CLD_6hr is a cell-based, multiplexed-readout assay that uses hepatocyte, a human liver primary cell, with measurements taken at 6 hours after chemical dosing in a 96-well plate.CLD_CYP1A1_6hr is one of 16 assay component(s) measured or calculated from the CLD_6hr assay. It is designed to make measurements of mRNA induction, a form of inducible reporter, as detected with chemiluminescence signals by Quantitative Nuclease Protection Assay (qNPA) technology.Data from the assay component CLD_CYP1A1_6hr was analyzed at the endpoint, CLD_CYP1A1_6hr, in the positive analysis fitting direction relative to DMSO as the negative control and baseline of activity. Using a type of inducible reporter, gain-of-signal activity can be used to understand changes in the reporter gene as they relate to the gene CYP1A1. Furthermore, this assay endpoint can be referred to as a primary readout. To generalize the intended target to other relatable targets, this assay endpoint is annotated to the cyp intended target family, where subfamily is xenobiotic metabolism.
Human hepatocyte cultures were treated daily for two consecutive days with fresh dosing solutions containing appropriate concentrations of the 320 ToxCast chemicals (chemical identities were blinded to CellzDirect and other ToxCast collaborators), vehicle control (0.2% DMSO), and positive control inducers as summarized in Table 1. Due to the large number of treatment groups and chemicals examined, the ToxCast chemicals were divided into two groups (spanning two independent cultures of hepatocytes from separate donor preparations (Hu778: ToxCast plates 1 and 2; Hu776: ToxCast plates 3 and 4). Each preparation of human hepatocyte cultures was treated with respective vehicle control, medium only control, set of six positive controls/reference chemicals for the five hepatic receptor pathways, and a subset of eight of the ToxCast chemicals (indoxacarb, pyrithiobac-sodium, norflurazon, cyhalofop-butyl, methomyl, thiram, acetochlor, and propiconazole). These replicate data, coupled with internal replicates designed within the blinded ToxCast chemical library, provided additional data to evaluate interindividual differences between hepatocyte preparations and their potential impact on chemical profiles.Cell morphology and integrity were evaluated using phase-contrast microscopy as an indicator of hepatocyte cell health (Tyson & Green, 1987). Cultures for each treatment group (i.e., media, vehicle [0.2% DMSO], positive control inducers [multiple concentrations], and the ToxCast chemicals [multiple concentrations]) were observed and cell morphology was assessed relative to vehicle control cultures at each harvest time point (0, 6, 24, or 48 h). […] Images were evaluated at the conclusion of the study to assess changes in cell integrity and account for the effects of chemical exposure on uncharacteristic changes in concentration-dependent gene expression profiles. The results from these determinations of apparent cytotoxicity were annotated (yes/no) alongside the corresponding qNPA data for reference.At the conclusion of each treatment period, hepatocyte cultures (96-well) were washed with 1 volume of HBSS, lysed by addition of 25 ul ArrayPlate lysis buffer (HTG, Tucson, AZ), and 70 ul/well of Denaturation Oil, denatured by incubation at 95C for 10 min, and frozen at approximately -70C until analysis by nuclease protection assay (qNPA) (Roberts et al., 2007). For qNPA analysis, cell lysates were thawed at 50C for approximately 30 min, qNPA probes were added, and samples were incubated at 95C for 10 min to begin the detection process by denaturing the target RNA, dissociating the duplexes and secondary structure hybridization. At the conclusion of the hybridization period, S1 nuclease reagent was added to each sample to digest all nonprotected nucleotides at 50C for 60-90 min. […]

Compound	AC50	outcome
CC1=C(C(=O)Nc2ccccc2)SCCO1	11.1 µM (active)	–
CCNc1nc(Cl)nc(NCC)n1	4.72 µM (active)	–
CCc1nn(C)c(C(=O)NCc2ccc(C(C)(C)C)cc2)c1Cl	6.51 µM (active)	–
COP(=S)(OC)Oc1nc(Cl)c(Cl)cc1Cl	5.29 µM (active)	–
CCCCNC(=O)OCC#CI	0.851 µM (active)	inactive
C=CCC1=C(C)C(OC(=O)C2C(C=C(C)C)C2(C)C)CC1=O (stereo not given)	–	inactive
N#Cc1cc(Br)c(O)c(Br)c1	–	inactive
COc1nc(NC(C)C)nc(NC(C)C)n1	3.97 µM (active)	–
COC(=O)C(C)Oc1ccc(Oc2ccc(Cl)cc2Cl)cc1 (stereo not given)	3.97 µM (active) and 4.59 µM (active)	–
C=CCC1=C(C)[C@@H](OC(=O)[C@@H]2[C@@H](C=C(C)C)C2(C)C)CC1=O	–	inactive
N#CC(CCc1ccc(Cl)cc1)(Cn1cncn1)c1ccccc1 (stereo not given)	1.89 µM (active)	–
COc1nc(C)nc(NC(=O)NS(=O)(=O)c2ccccc2CCC(F)(F)F)n1	1.9 µM (active) and 287 nM (active)	inactive
CCNc1nc(Cl)nc(NC(C)C)n1	2.19 µM (active)	–
COc1nc(C)nc(NC(=O)NS(=O)(=O)c2ccccc2Cl)n1	0.00131 µM (active)	inactive
C=CC1(C)OC(=O)N(c2cc(Cl)cc(Cl)c2)C1=O (stereo not given)	1.47 µM (active)	–
CCOC(=O)CC(SP(=S)(OC)OC)C(=O)OCC (stereo not given)	3.97 µM (active)	–
CCOP(=S)(OCC)SCn1c(=O)oc2cc(Cl)ccc21	0.36 µM (active)	–
CCCC1COC(Cn2cncn2)(c2ccc(Cl)cc2Cl)O1 (stereo not given)	6.32 µM (active)	–

Compound	AC50	outcome
CNC(=O)ON=CC(C)(C)SC	0.000972 µM (active)	–
CC1COC(Cn2cncn2)(c2ccc(Oc3ccc(Cl)cc3)cc2Cl)O1 (stereo not given)	–	inactive
Cc1ccc(-c2c(Cl)nc(C#N)n2S(=O)(=O)N(C)C)cc1	0.105 µM (active)	–
Cc1c(F)c(F)c(COC(=O)C2C(/C=C(\Cl)C(F)(F)F)C2(C)C)c(F)c1F (stereo not given)	–	inactive
CCCCC(CC)COC(=O)c1ccccc1C(=O)OCC(CC)CCCC (stereo not given)	–	inactive
O=C(Nc1ccccc1)Nc1ccnc(Cl)c1	12.3 µM (active)	–
Fc1ccc(Oc2ccnc3cc(Cl)cc(Cl)c23)cc1	3.13 µM (active)	–
CC(C)C1(C)N=C(c2nc3ccccc3cc2C(=O)O)NC1=O (stereo not given)	–	inactive
CNC(=S)S	–	inactive
OC(c1ccc(Cl)cc1)(c1cncnc1)c1ccccc1Cl (stereo not given)	–	inactive
CS/C(C)=N/OC(=O)N(C)SN(C)C(=O)O/N=C(\C)SC	–	inactive
O=C(O)c1nc(Cl)ccc1Cl	4.04 µM (active)	inactive
COc1ccc(C(c2ccc(OC)cc2)C(Cl)(Cl)Cl)cc1	15.8 µM (active)	–
CCON=C(CC)C1=C(O)CC(c2c(C)cc(C)cc2C)CC1=O (stereo not given)	–	inactive
CC(Oc1ccc(Cl)cc1Cl)C(=O)O (stereo not given)	–	inactive
COP(N)(=O)SC (stereo not given)	–	inactive
COC(=O)c1ccccc1C(=O)OC	–	inactive
CC(C)Oc1cc(-n2nc(C(C)(C)C)oc2=O)c(Cl)cc1Cl	1.57 µM (active)	–
